The panel holds about 79,000 compounds, 15% with a hit somewhere; the sample as a whole holds those more often. Calls of active or inactive are those of the source. Cut-off read from the data, not from the text of the source: active = growth inhibition above about 70%; inactive = the rest.
Key:
[1] = NCI Yeast Anticancer Drug Screen. Data for the rad52 strain (AID 147);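 note: 0% = growth of vehicle-treated control cultures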; conditions: S. cerevisiae rad52 mutant growth inhibition, stronger effect = higher value
In short: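 Read-out: growth inhibition versus vehicle-treated controls. Cells were a DNA repair-deficient yeast strain treated with compounds.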

[2] = NCI Yeast Anticancer Drug Screen. Data for the wt1 strain (AID 149);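 note: 0% = growth of vehicle-treated wt1 cultures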; conditions: S. cerevisiae wt1 strain (SPY 50644) growth inhibition, stronger effect = higher value
In short: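 Each compound is tested on wt1 yeast and the loss of growth versus vehicle gives the inhibition value.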

[3] = NCI Yeast Anticancer Drug Screen. Data for the rad50EPP+ strain (AID 151);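 note: 0% = growth of vehicle-treated control cultures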; conditions: S. cerevisiae rad50 mutant strain, stronger effect = higher value
In short: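 Growth inhibition read against vehicle controls in rad50EPP+ yeast, a strain altered in DNA damage repair, after compound exposure.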

[4] = NCI Yeast Anticancer Drug Screen. Data for the rad50 strain (AID 155);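 note: 0% = growth of vehicle-only cultures of the same strain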; conditions: S. cerevisiae rad50 strain growth inhibition, stronger effect = higher value
In short: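 Vehicle-treated cultures provide the reference for the growth inhibition reported for compound-exposed, repair-deficient yeast.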

[5] = NCI Yeast Anticancer Drug Screen. Data for the mec2-1 strain (AID 157); conditions: S. cerevisiae mec2-1 strain, stronger effect = higher value
In short: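 Yeast mec2-1 mutant treated with compound. Readout: growth inhibition vs vehicle controls.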

[6] = NCI Yeast Anticancer Drug Screen. Data for the sgs1 mgt1 strain (AID 161);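 note: 0% = growth of cultures given vehicle only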; conditions: S. cerevisiae sgs1 mgt1 strain, stronger effect = higher value
In short: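 Test agents were incubated with a DNA-repair-mutant yeast strain. Growth was then read and compared against vehicle-treated controls.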

[7] = NCI Yeast Anticancer Drug Screen. Data for the cln2 rad14 strain (AID 165);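 note: 0% = growth equal to vehicle treated cultures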; conditions: S. cerevisiae cln2 rad14 strain, stronger effect = higher value
In short: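 cln2 rad14 yeast strain; compound exposure; growth inhibition read vs vehicle controls.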

[8] = NCI Yeast Anticancer Drug Screen. Data for the bub3 strain (AID 167); conditions: S. cerevisiae bub3 mutant strain, stronger effect = higher value
In short: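 Mutant yeast screening strain plus compound; vehicle-treated cultures serve as the 0% inhibition reference.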

[9] = NCI Yeast Anticancer Drug Screen. Data for the wt2 strain (AID 169); conditions: S. cerevisiae wt2 strain growth inhibition, stronger effect = higher value
In short: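 Read-out: growth inhibition versus vehicle-treated control cultures after compound exposure of the yeast strain.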

[10] = NCI Yeast Anticancer Drug Screen. Data for the mlh1 strain (AID 171);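 note: 0% = growth of vehicle-treated control cultures of the same strain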; conditions: S. cerevisiae mlh1 strain growth inhibition, stronger effect = higher value
In short: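 Read-out: growth inhibition versus vehicle controls. Strain: engineered yeast with a defined DNA repair or cell cycle defect, compound-treated.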

[11] = NCI Yeast Anticancer Drug Screen. Data for the sgs1 strain (AID 173);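 note: 0% = growth of vehicle-only control cultures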; conditions: S. cerevisiae sgs1 mutant, stronger effect = higher value
In short: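 Read-out: yeast growth inhibition relative to vehicle controls, following compound exposure of a strain with a defined DNA repair/cell cycle alteration.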

[12] = NCI Yeast Anticancer Drug Screen. Data for the mlh1 rad18 strain (AID 175); conditions: S. cerevisiae mlh1 rad18 strain growth inhibition, stronger effect = higher value
In short: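 Yeast w/ defined DNA-repair lesions; compound exposure; growth vs vehicle controls → % inhibition.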

[13] = NCI Yeast Anticancer Drug Screen. Data for the rad18 strain (AID 177); conditions: S. cerevisiae rad18 mutant growth inhibition, stronger effect = higher value
In short: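 Readout: growth inhibition vs vehicle controls. Cells: genetically altered yeast strain, DNA repair defect.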

[14] = NCI Yeast Anticancer Drug Screen. Data for the mgt1 strain (AID 153); conditions: S. cerevisiae mgt1 mutant growth inhibition, stronger effect = higher value
In short: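 mgt1 yeast grown with test compound; read-out is growth inhibition versus vehicle-treated cultures.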

[15] = NCI Yeast Anticancer Drug Screen. Data for the rad14 strain (AID 159);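 note: 0% = growth of vehicle-treated control cultures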; conditions: S. cerevisiae rad14 strain growth inhibition, stronger effect = higher value
In short: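 Inhibition of growth is reported for a repair-deficient yeast mutant following compound treatment, calculated relative to cultures that received vehicle.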

[16] = NCI Yeast Anticancer Drug Screen. Data for the CLN2oe strain (AID 163);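 note: 0% = growth of vehicle-only control cultures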; conditions: S. cerevisiae CLN2oe strain, stronger effect = higher value
In short: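 Read-out: yeast growth inhibition, expressed relative to vehicle-only controls. The strain bears an engineered cell-cycle alteration.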

[17] = at 5.0 µM (retest, dose inferred, filed as 0.5)
[18] = at 50.0 µM (retest, dose inferred, filed as 5.0)

Measured: growth inhibition

COC(=O)c1cccc(C)c1C(=O)c1c(C)cc(C)cc1C
inactive: [1]; at 1.2 µM -1% | [1]; at 3.7 µM -1% | [1]; at 11.0 µM 4% | [1]; at 33.0 µM 28% | [2]; at 1.2 µM 0% | [2]; at 3.7 µM 1% | [2]; at 11.0 µM -2% | [2]; at 33.0 µM 5% | [2]; at 100.0 µM 53% | [3]; at 1.2 µM -6% | [3]; at 3.7 µM 6% | [3]; at 11.0 µM 5% | [3]; at 33.0 µM 26% | [4]; at 1.2 µM -1% | [4]; at 3.7 µM 1% | [4]; [17] -10% | [4]; at 11.0 µM 5% | [4]; at 33.0 µM 28% | [4]; [18] 52% | [4]; at 50.0 µM 15.5% | [5]; at 1.2 µM -3% | [5]; at 3.7 µM -1% | [5]; [17] 3% | [5]; at 11.0 µM 4% | [5]; at 33.0 µM 21% | [5]; [18] 59% | [5]; at 50.0 µM 22.8% | [6]; [17] -7% | [6]; [18] 25% | [6]; at 50.0 µM 25.1% | [7]; [17] -25% | [7]; [18] 15% | [7]; at 50.0 µM 25.2% | [8]; at 1.2 µM 0% | [8]; at 3.7 µM -2% | [8]; [17] 9% | [8]; at 11.0 µM -3% | [8]; at 33.0 µM 4% | [8]; [18] 22% | [8]; at 50.0 µM 16.8% | [8]; at 100.0 µM 62% | [9]; at 1.2 µM -3% | [9]; at 3.7 µM -3% | [9]; at 11.0 µM -4% | [9]; at 33.0 µM 9% | [9]; at 100.0 µM 50% | [10]; at 1.2 µM -1% | [10]; at 3.7 µM 2% | [10]; at 11.0 µM 6% | [10]; at 33.0 µM 19% | [10]; at 100.0 µM 59% | [11]; at 1.2 µM 1% | [11]; at 3.7 µM 3% | [11]; at 11.0 µM 7% | [11]; at 33.0 µM 25% | [11]; at 100.0 µM 65% | [12]; [17] 4% | [12]; at 50.0 µM 15.7% | [13]; at 1.2 µM 4% | [13]; at 3.7 µM 7% | [13]; at 11.0 µM 10% | [13]; at 33.0 µM 28% | [13]; at 100.0 µM 67%
active: [1]; at 100.0 µM 77% | [3]; at 100.0 µM 76% | [4]; at 100.0 µM 76% | [5]; at 100.0 µM 72% | [12]; [18] 82%

S=c1[nH]nc(-c2ccc(Cl)cc2)s1
inactive: [1]; at 1.2 µM 16% | [1]; at 3.7 µM 7% | [1]; at 11.0 µM 23% | [3]; at 1.2 µM -1% | [3]; at 3.7 µM -1% | [3]; at 11.0 µM -9% | [3]; at 33.0 µM 31% | [14]; at 1.2 µM 8% | [14]; at 3.7 µM 11% | [14]; at 11.0 µM 12% | [4]; at 1.2 µM -6% | [4]; at 3.7 µM -7% | [4]; at 11.0 µM 21% | [5]; at 1.2 µM 1% | [5]; at 3.7 µM 12% | [5]; at 11.0 µM -15% | [15]; at 1.2 µM -24% | [15]; at 3.7 µM -18% | [15]; at 11.0 µM -16% | [6]; [17] -8% | [16]; at 1.2 µM 6% | [16]; at 3.7 µM 12% | [16]; at 11.0 µM -10% | [16]; at 33.0 µM 55% | [7]; [17] 52% | [8]; at 1.2 µM 23% | [8]; at 3.7 µM 24% | [8]; [17] 27% | [8]; at 11.0 µM 16% | [10]; at 1.2 µM -16% | [10]; at 3.7 µM -17% | [10]; at 11.0 µM -8% | [10]; at 33.0 µM 67% | [11]; at 1.2 µM -13% | [11]; at 3.7 µM -13% | [11]; at 11.0 µM -16% | [11]; at 33.0 µM 64% | [13]; at 1.2 µM -15% | [13]; at 3.7 µM -6% | [13]; at 11.0 µM 21%
active: [1]; at 33.0 µM 93% | [1]; at 100.0 µM 97% | [3]; at 100.0 µM 81% | [14]; at 33.0 µM 83% | [14]; at 100.0 µM 97% | [4]; [17] 73% | [4]; at 33.0 µM 90% | [4]; [18] 99% | [4]; at 50.0 µM 87.2% | [4]; at 100.0 µM 95% | [5]; [17] 72% | [5]; at 33.0 µM 71% | [5]; [18] 99% | [5]; at 50.0 µM 87.8% | [5]; at 100.0 µM 96% | [15]; at 33.0 µM 92% | [15]; at 100.0 µM 97% | [6]; [18] 97% | [16]; at 100.0 µM 95% | [7]; [18] 97% | [8]; at 33.0 µM 81% | [8]; [18] 96% | [8]; at 100.0 µM 96% | [10]; at 100.0 µM 96% | [11]; at 100.0 µM 94% | [12]; [17] 80% | [12]; [18] 99% | [12]; at 50.0 µM 86% | [13]; at 33.0 µM 92% | [13]; at 100.0 µM 96%

On1cnc(=S)c2[nH]cnc21
inactive: [1]; at 1.2 µM -28% | [1]; at 3.7 µM -27% | [1]; at 11.0 µM -29% | [1]; at 33.0 µM -26% | [1]; at 100.0 µM -35% | [2]; at 1.2 µM -31% | [2]; at 3.7 µM -33% | [2]; at 11.0 µM -30% | [2]; at 33.0 µM -39% | [2]; at 100.0 µM -42% | [3]; at 1.2 µM -23% | [3]; at 3.7 µM -39% | [3]; at 11.0 µM -11% | [3]; at 33.0 µM -37% | [3]; at 100.0 µM -41% | [4]; at 1.2 µM -63% | [4]; at 3.7 µM -33% | [4]; [17] 24% | [4]; at 11.0 µM -65% | [4]; at 33.0 µM -62% | [4]; at 50.0 µM -7.05% | [4]; at 100.0 µM -55% | [5]; at 1.2 µM 31% | [5]; at 3.7 µM 9% | [5]; [17] 15% | [5]; at 11.0 µM 11% | [5]; at 33.0 µM -2% | [5]; at 50.0 µM 1.85%
active: [4]; [18] 74% | [5]; [18] 99%

Reference: PubChem BioAssay (NCI)
